The list is not random: actives were taken first. Their share in the collection is about 22%.
LmPK inh = blocks Leishmania mexicana pyruvate kinase activity; Q27686; Potency, µM (series often up to 57.5 µM), without a hit: top-dose activity change, negative = inhibition, actives largely listed as inhibitors; purified LmPK, Kinase-Glo ATP luminescence, 1 h; AID 1721; hit rate 0.37% among 290,000; note: potency is the fitted concentration of half-maximal effect; % is set by controls: 0 for no effect and ±100 for the full control effect
Target sequence (Q27686 whole entry, looked up): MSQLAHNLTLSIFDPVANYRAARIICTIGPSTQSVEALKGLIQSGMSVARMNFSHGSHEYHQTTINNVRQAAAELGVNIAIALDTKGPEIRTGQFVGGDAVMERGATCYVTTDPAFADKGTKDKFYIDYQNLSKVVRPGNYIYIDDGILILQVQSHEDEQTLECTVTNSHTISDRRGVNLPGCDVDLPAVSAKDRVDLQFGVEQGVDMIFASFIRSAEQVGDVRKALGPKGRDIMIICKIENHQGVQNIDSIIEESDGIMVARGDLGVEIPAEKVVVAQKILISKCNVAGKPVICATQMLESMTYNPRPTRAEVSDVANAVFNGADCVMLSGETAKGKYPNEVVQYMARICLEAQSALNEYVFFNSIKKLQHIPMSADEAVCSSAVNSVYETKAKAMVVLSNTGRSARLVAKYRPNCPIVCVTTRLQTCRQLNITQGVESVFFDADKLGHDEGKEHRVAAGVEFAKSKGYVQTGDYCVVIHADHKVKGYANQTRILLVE
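Purified LmPK (0.1 nM) with 0.5 mM PEP and 0.1 mM ADP in imidazole buffer pH 7.2 with MgCl2/KCl, 1 h at room temperature. ATP formed was read by luciferase luminescence and normalized to no-enzyme and uninhibited controls.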
Shiga inhibitor = blocks Shiga toxin action in Vero cells; Vero cells, Shiga toxin protein synthesis inhibition reporter; AID 2315; inhibition, % at 38.7 µM; hit rate 9.2% among 290,000; in the data active = inhibition mostly above about 28%, no sharp cut-off; inactive = mostly below about 43%; note: 0% is about no effect
Cycloheximide cs = affects cycloheximide protein synthesis inhibition readout, counter-screen; cell reporter, cycloheximide protein synthesis inhibition counterscreen; max response, %; hit rate 12% among 300,000; AID 2314; in the data active = max response mostly above about 13%, no sharp cut-off; inactive = mostly below about 14%; note: read at 38.3 µM for the half of the compounds with a filed dose; 0% is about no effect
Pf growth 96h = inhibits malaria parasite growth, 96 h | P. falciparum luciferase reporter growth, 96 h | hit rate 6.9% among 320,000 | Potency, µM (doses to about 28.7 µM), without a hit: at the highest dose activity change, negative = inhibition, actives largely listed as inhibitors | AID 504834; note: potency is the fitted concentration of half-maximal effect; % is set by controls: 0 for no effect and ±100 for the full control effect
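Readout is luminescence from an integrated firefly luciferase in P. falciparum. Red cells, 2% hematocrit and 0.05% parasitemia final, were cultured with compound through two parasite generations (96 hours) at 37 C, 5% CO2.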
Pf growth 48h = inhibits P. falciparum growth in the first generation, 48 h | P. falciparum luciferase growth in erythrocytes, 48 h | Potency, µM (doses to about 28.7 µM), for the others: at the highest dose activity change, negative = inhibition, hits mostly inhibitors | AID 504832 | hit rate 5.9% among 310,000; note: potency is the fitted concentration of half-maximal effect; % is set by controls: 0 for no effect and ±100 for the full control effect
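Parasite viability was followed by luminescence of a genomically integrated firefly luciferase. Cultures held 0.1% parasitemia at 2% hematocrit (final), incubated under 5% CO2 at 37 C.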
Active calls of the source: *; [ ] = another dose, or the depositor's remark. Unless noted, calls come from the whole dose curve; as a rule, active = well fitted inhibition curve with a large enough effect; inconclusive = small, poorly fitted or top-dose-only effect, or another doubt; inactive = no such curve, though single readings can be large or run the other way.

Screening O=C(NNC(=O)c1ccccc1[N+](=O)[O-])c1csc(N2CCOCC2)n1 returned Pf growth 96h 41.9% and Pf growth 48h 22.7%.
CCN(CC)Cc1c(CC(C)C)oc(C)c1C(=O)O was read as LmPK inh -1.8%, Shiga inhibitor -8.2, Cycloheximide cs -2.9 and Pf growth 48h 4.2%.
For CCOC(=O)CC1C(=O)NCCN1C(=O)c1ccc(Cl)cc1 (stereo not given) the results were LmPK inh 0.1%, Shiga inhibitor 16.8, Cycloheximide cs -2.6 and Pf growth 96h 35.3%.
`COC1CC(=C(c2cccs2)c2cccs2)C[N+](C)(C)C1` (stereo not given) gave Pf growth 96h -7.4% and Pf growth 48h 4.78µM*.
For O=C(Nc1ccccc1F)N1CCc2ccccc2C1 the results were LmPK inh -0.2%, Shiga inhibitor 83.5*, Cycloheximide cs 56.9*, Pf growth 96h inconclusive and Pf growth 48h 97.6%.
For CC(C)(C)c1ccc(-c2nc(C=O)c3ccccn23)cc1 the results were LmPK inh 0.3%, Shiga inhibitor 55.7, Cycloheximide cs 38.9*, Pf growth 96h 69.7% and Pf growth 48h 71.9%.
For Cc1cc(O)c2c(c1)OC(C)(C)C1=C2CC(C)CC1 (stereo not given) the results were LmPK inh -2.5%, Cycloheximide cs -1.0, Pf growth 96h 8.8% and Pf growth 48h 6.57µM*.
For CC1CC(C)CN(C(=O)Nc2ccccc2F)C1 (stereo not given) the results were LmPK inh 0.0%, Shiga inhibitor 13.2, Cycloheximide cs 5.5, Pf growth 96h 13.6% and Pf growth 48h 15.1%.
COc1ccccc1Nc1nc(C)cc(C)n1 was read as LmPK inh -7.5%, Shiga inhibitor 15.2, Cycloheximide cs -2.8, Pf growth 96h inconclusive and Pf growth 48h 1.3%.
Screening Cc1ccc(N(C)C(=O)CCS(=O)(=O)c2ccc3c(c2)oc(=O)n3C)cc1 returned LmPK inh -0.8%, Shiga inhibitor 11.1, Cycloheximide cs -1.8, Pf growth 96h 14.7µM* and Pf growth 48h 21.5%.
Screening CN(C(=O)CCS(=O)(=O)c1ccc2c(c1)oc(=O)n2C)C1CCCCC1 returned LmPK inh -12.3%, Shiga inhibitor -17.9, Cycloheximide cs -5.1, Pf growth 96h 4.65µM* and Pf growth 48h 22.4%.
Screening CC(C)(C)NC(=O)N1CCN(c2nc3ccc(Cl)cc3s2)CC1 returned LmPK inh 7.6%, Shiga inhibitor 41.6*, Cycloheximide cs 14.6, Pf growth 96h 39.3% and Pf growth 48h 5.2%[0.00184 µM].
`Cc1ccc(C)c(NC(=O)N2CCc3ccccc3C2)c1` gave LmPK inh 2.9%, Shiga inhibitor 77.7*, Cycloheximide cs 42.3*, Pf growth 96h inconclusive and Pf growth 48h 184.2%.
COc1nc(Nc2ccc(OC)c(Cl)c2)nc(OC)n1 was read as LmPK inh 2.3%, Shiga inhibitor 22.3, Cycloheximide cs 8.1, Pf growth 96h -16.3% and Pf growth 48h 8.28µM*.
For Clc1ccccc1-c1ccc(CN2CCN(c3ccccc3)CC2)o1 the results were LmPK inh -2.8%, Shiga inhibitor 24.9 and Cycloheximide cs 7.0.
For CCCCC(=O)N1CCN(c2nc3ccc(Cl)cc3s2)CC1 the results were LmPK inh -8.3%, Shiga inhibitor 43.1*, Cycloheximide cs 45.2*, Pf growth 96h 45.0% and Pf growth 48h 46.0%.
`COc1ccc(Nc2nc(C)cc(C)n2)cc1Cl` gave LmPK inh 1.2%, Shiga inhibitor 75.6, Cycloheximide cs 26.3*, Pf growth 96h -29.1% and Pf growth 48h 74.9%.
CC(C)(C)NC(=O)N1CCN(c2nc(-c3ccccc3)ns2)CC1 was read as LmPK inh -1.7%, Shiga inhibitor 107.7*, Cycloheximide cs 35.0*, Pf growth 96h 23.6% and Pf growth 48h 65.1%.
CC(C)(CC(=O)O)CC(=O)N1CCCN(c2nc3ccc(Cl)cc3s2)CC1 was read as LmPK inh 2.5%, Shiga inhibitor 67.3*, Cycloheximide cs 16.2*, Pf growth 96h 0.7% and Pf growth 48h 5.5%.
Screening CC(C)(CC(=O)O)CC(=O)N1CCN(c2nc3ccc(Cl)cc3s2)CC1 returned LmPK inh 1.3%, Shiga inhibitor -5.2, Cycloheximide cs -1.2, Pf growth 96h 4.5% and Pf growth 48h 12.2%.
CN(C)c1ccc(CNC(=O)CCS(=O)(=O)c2ccc3c(c2)oc(=O)n3C)cc1 was read as LmPK inh 2.9%, Shiga inhibitor 4.7, Cycloheximide cs 9.1, Pf growth 96h 6.6% and Pf growth 48h inconclusive.

Bioassay records from PubChem BioAssay.
